VDR inhibitor: Inhibitors of the vitamin D receptor (VDR): qHTS; Potency, µM, actives largely listed as inhibitors; Vitamin D3 receptor (Homo sapiens), P11473; AID 504847, 2011; VDR-SRC2-3 peptide fluorescence polarization, 2 h; 0.93% of 400,000 active
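FP read-out; VDR + SRC2-3 coactivator peptide; 23 nl compound by pintool; 2 h RT incubation; reagents held at 4 deg C, protected from light.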
Sfp inh: qHTS Assay for Inhibitors of Bacillus subtilis Sfp phosphopantetheinyl transferase (PPTase) | AID 1490, 2009 | Biochemical Sfp PPTase activity, qHTS | Potency, µM, most hits filed as inhibitors | 4'-phosphopantetheinyl transferase ffp (Bacillus subtilis), Q9F4F7 | 3.5% of 310,000 active;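 note: the enzyme is Sfp with the accession as filed and its product quenches rhodamine fluorescence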
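Fluorescence-quenching assay with 15 nM Sfp, 5 uM rhodamine-CoA and 12.5 uM BHQ-2-labelled ybbR peptide in pH 7.6 Hepes/MgCl2 buffer. Enzyme was pre-incubated with compound for 15 min at room temperature. Rate was taken from the 30-min fluorescence change (525/598 nm).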
Mm-Cpn inhibitor: Inhibitors of TCP-1 ring complex (TRiC) of Methanococcus maripaludis (MmCpn): qHTS; Chaperonin Mm-Cpn (Methanococcus maripaludis); Potency, µM (doses to about 76.9 µM), actives largely listed as inhibitors; 0.031% of 330,000 active; purified Mm-Cpn ATPase, ADP Transcreener TR-FRET; note: nearly all actives have a fitted effect of over 80% in size
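Compound-treated chaperonin, 25 nM final, turns over 10 uM ATP at 37°C for 30 min following a 10 min preincubation; ADP generated competes with ADP-d2 for Eu-cryptate antibody, lowering FRET.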
CCT chaperon mod: High-Throughput Screening for Modulators of Cytosolic Chaperonin Activity; purified chaperonin ATPase assay, HTRF ADP detection, 30 min; activity change, % (no concentration beside the values), hits read low; 0.3% of 360,000 active; AID 651819, 2012; in the data active = activity change below about -30%
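ATPase activity: ADP formed was measured by HTRF Transcreener (665/615 nm ratio) after 30 min at 37 deg C with 10 uM ATP. Compounds screened at one 76 uM concentration against 40 or 20 nM TRiC in Tris pH 7.4/KCl/MgCl2/DTT buffer.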
PLK1 PBD block: qHTS for Inhibitors of PLK1-PDB (polo-like kinase 1 - polo-box domain): Primary Screen; Potency, µM, hits mostly inhibitors; AID 720504, 2013; Serine/threonine-protein kinase PLK1 (Homo sapiens), P53350; 2.8% of 360,000 active; Plk1 PBD binding of FITC phosphopeptide, fluorescence polarization; note: series mostly up to about 57 µM; nearly all actives have a fitted effect of over 65% in size
G9a inh: qHTS Assay for Inhibitors of Histone Lysine Methyltransferase G9a; G9a H3K9 monomethylation, AlphaScreen, 2 h; Histone-lysine N-methyltransferase EHMT2 (Homo sapiens), Q96KQ7; 8.8% of 350,000 active; Potency, µM (top dose mostly 102 µM), usual class: inhibitors; note: nearly all actives have a fitted effect of over 75% in size
Target sequence (Q96KQ7 913-1193 limits assumed): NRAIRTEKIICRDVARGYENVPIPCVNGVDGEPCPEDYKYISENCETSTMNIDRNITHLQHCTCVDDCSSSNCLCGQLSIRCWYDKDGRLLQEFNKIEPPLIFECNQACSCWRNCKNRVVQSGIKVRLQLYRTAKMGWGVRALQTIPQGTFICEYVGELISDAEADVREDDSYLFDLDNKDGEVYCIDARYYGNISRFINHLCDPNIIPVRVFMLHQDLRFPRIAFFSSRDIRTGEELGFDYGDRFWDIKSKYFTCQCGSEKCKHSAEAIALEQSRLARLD
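Signal arises when biotinylated H3K9 peptide, once monomethylated, bridges streptavidin donor and antibody-captured acceptor beads. Enzyme at 20 nM was preincubated 15 min with test compounds; peptide 500 nM and SAM 20 uM then reacted for 2 h.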
Each line names hits and unclear results; the compound was inactive in the other large screens. Hits are enriched below; roughly 10% of the tested compounds scored in any of these assays. Unless noted, calls come from the whole dose curve; as a rule, active = well fitted curve in the direction sought with a large enough effect; inconclusive = small, poorly fitted or top-dose-only effect, or another doubt; inactive = no such curve, though single readings can be large; an effect the other way counts as inactive or inconclusive.

COCCOc1ccc(C(F)(F)F)cc1Nc1nc2ccccc2o1	VDR inhibitor inconclusive, PLK1 PBD block 6.7µM, G9a inh inconclusive
Cc1ccccc1NC(=O)Cn1nc(-c2ccc(F)cc2)c2cnc3ccccc3c21	none (no result: Sfp inh, Mm-Cpn inhibitor, CCT chaperon mod, PLK1 PBD block)
COc1ccc(N2CCN(Cc3nc(N)nc(N4CCCc5ccccc54)n3)CC2)cc1	G9a inh 45µM
CCN(CC)c1ccc(NC(=O)COC(=O)COc2ccccc2[N+](=O)[O-])cc1	Mm-Cpn inhibitor inconclusive, G9a inh 7.08µM
CCOC(=O)c1c(C)[nH]c(CCC(=O)NCc2ccc(N(C)C)cc2)c1C	none (no result: Sfp inh, Mm-Cpn inhibitor, CCT chaperon mod, PLK1 PBD block)
COc1cccc(C(=O)Nc2ccccc2C(=O)OCc2cc(=O)n3c4c(sc3n2)CCCC4)c1	none (no result: Sfp inh, Mm-Cpn inhibitor, CCT chaperon mod, PLK1 PBD block)
O=C(CNC(=O)c1ccccc1C(=O)O)c1ccccc1	G9a inh 20µM
O=Cc1cc(OCc2ccccc2)ccc1[B-](F)(F)F	VDR inhibitor 20µM (no result: Sfp inh, Mm-Cpn inhibitor, G9a inh)
O=C(Nc1cccc(C(=O)N2CCN(c3cccc(Cl)c3)CC2)c1)c1nsc2ccccc12	none (no result: Sfp inh, Mm-Cpn inhibitor, CCT chaperon mod, PLK1 PBD block)
CCc1ccc(/C=C2/C(=O)N(CC)C(=S)N2C)s1	PLK1 PBD block 24µM
Cc1ccc(OCC(=O)Nc2ccc(N3CCCC3)cc2)cc1C	Sfp inh 32µM, G9a inh 11µM
CC(=O)Nc1sc(N/N=C/c2ccc(C)cc2)nc1-c1ccc(C)cc1	VDR inhibitor inconclusive, G9a inh inconclusive
CN(CC(=O)Nc1ccc(Cl)c(C(F)(F)F)c1)C(=O)c1ccc2c(c1)OCCO2	CCT chaperon mod -81 (no result: Sfp inh)
CN1CCN(C(=S)Nc2ccccc2Cl)CC1	none
Cc1nn2c3c(cnc2c1-c1ccc(Cl)cc1)C(=O)CC(c1ccc(C(C)C)cc1)C3 (configuration not stated)	none (no result: Sfp inh, Mm-Cpn inhibitor, CCT chaperon mod, PLK1 PBD block)
Cc1cccc(C(=O)NCC(=O)NCCCSc2ccccc2)c1	none (no result: Sfp inh)
CCCSC1=C(C#N)C(c2cccs2)CC(=O)N1 (configuration not stated)	Sfp inh 25µM, PLK1 PBD block 24µM, G9a inh inconclusive
CCOC(=O)c1c(NC(C)=O)sc(/C(C)=N/Nc2ccc(C(=O)O)cc2)c1C	PLK1 PBD block inconclusive, G9a inh 31.6µM
Cc1ccc(S(=O)(=O)N/N=C2/CC(=O)CC(C)(C)C2)cc1[N+](=O)[O-]	G9a inh inconclusive
CC1Cc2cc(/C(O)=C3/C(=O)C(=O)N(Cc4ccncc4)C3c3ccc(N(C)C)cc3)ccc2O1 (configuration not stated)	G9a inh 22µM
CCNC(=O)CC1SC(=Nc2cccc3ccccc23)N(C)C1=O (configuration not stated)	G9a inh 50µM
COc1ccc(S(=O)(=O)CC(=O)c2cc3cccc(C)c3oc2=O)cc1	PLK1 PBD block 26.7µM, G9a inh 50.1µM
O=C(COc1ncnc2ccccc12)N1CCN(c2ccccc2)CC1	G9a inh 50µM
COc1ccc(CN(CC2CCC(C(=O)O)CC2)C(=S)Nc2ccc(C)c(Cl)c2)cc1 (configuration not stated)	G9a inh inconclusive
CCOC(=O)c1c(/N=C/c2ccc(C)cc2O)sc2c1CCC2	G9a inh 44.7µM
Cc1ccc(C)c(NC(=S)/C(=C(\[O-])c2ccc(Cl)s2)[n+]2ccccc2)c1	Sfp inh 50µM, G9a inh inconclusive
Cn1ccc2c(OCC(=O)NCc3ccccc3Cl)cccc2c1=O	none (no result: Sfp inh, Mm-Cpn inhibitor, CCT chaperon mod, PLK1 PBD block)
Cc1nnc(N/N=C/c2ccc([N+](=O)[O-])cc2)n1N	none
Cc1ccc(C)c(NC(=O)/C(C#N)=C/c2ccc(C(C)C)cc2)c1	none (no result: Sfp inh, Mm-Cpn inhibitor, CCT chaperon mod, PLK1 PBD block)
N#Cc1cccc(-c2nc(Nc3ccncc3)c3ccccc3n2)c1	none (no result: Mm-Cpn inhibitor, CCT chaperon mod, PLK1 PBD block, G9a inh)
CCOCCCn1c(SCC(=O)Nc2cc(C)ccc2C)nc2c(oc3ccccc32)c1=O	none (no result: Sfp inh, Mm-Cpn inhibitor, CCT chaperon mod, PLK1 PBD block)
C/C(CCC(C)C)=N\Nc1cc(C)c2ccccc2n1	VDR inhibitor inconclusive, Sfp inh 28µM, G9a inh inconclusive
Cc1nc([N+](=O)[O-])c(C(=O)OCc2ccccc2)n1C	none
O=C(Cn1cc(S(=O)(=O)Cc2cccc(Cl)c2)c2ccccc21)NCCc1ccccc1	none (no result: Sfp inh, Mm-Cpn inhibitor, CCT chaperon mod, PLK1 PBD block)
COc1ccc(C2/C(=C(/O)c3ccc4c(c3)CC(C)O4)C(=O)C(=O)N2Cc2cccnc2)cc1 (configuration not stated)	G9a inh 40µM
